For 10 compounds, growth results are on record in PubChem BioAssay (NCI).

Molecules are shown by their SMILES. This is part of a sample that, as a whole, favours compounds with a hit. Of some 83,000 tested, about 20% had one in any assay.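 48-hour exposure, single concentration, 96-well plates; percent growth endpoint where 0 means no net growth. Active: below 10.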 A number with no mark means an inactive call. The source made the active and inactive calls.

Assay in all cases: NCI-60 one-dose screen, 48 h (100 = growth as untreated, 0 = no growth, -100 = all killed)
One assay deals with A549/ATCC NSCLC. The note with it: 10 µM unless noted.
The next assay has as its system COLO 205 colon. The following applies: 10 µM.
The test system of another assay is HT29 colon. The following applies: 10 µM unless noted.
In another assay the test system is SNB-75 CNS. The following applies: 10 µM unless noted.
The test system of a further assay is PC-3 prostate. The note with it: 10 µM unless noted.
Another assay relates to SK-MEL-5 melanoma. The note with it: 10 µM unless noted.
A further assay concerns SK-MEL-28 melanoma. The following applies: 10 µM unless noted.
For the next assay, the system named is EKVX NSCLC. The following applies: 10 µM unless noted.
The subject of a further assay is CAKI-1 renal. The following applies: 10 µM unless noted.
Another assay relates to SR leukemia. The note with it: 10 µM.
The test system of another assay is RPMI-8226 leukemia. The following applies: 10 µM unless noted.
Another assay has as its system OVCAR-5 ovarian. The note with it: 10 µM unless noted.
Another assay deals with IGROV1 ovarian. The following applies: 10 µM.
A further assay has as its system OVCAR-3 ovarian. The following applies: 10 µM unless noted.
A further assay has as its system HS 578T breast. The following applies: 10 µM unless noted.
The next assay deals with MCF7 breast. The following applies: 10 µM unless noted.
Another assay concerns CCRF-CEM leukemia. The note with it: 10 µM unless noted.
A further assay deals with NCI-H522 lung. The note with it: 10 µM unless noted.

Take `O=C1C=CC(=O)C2C1C1(Cl)C(Cl)=C(Cl)C2(Cl)C1(Cl)Cl` (centres undefined): the growth was 60.6% with A549/ATCC NSCLC; 74.7% with COLO 205 colon; 76.7% with HT29 colon; 40.3% with SNB-75 CNS; 44.3% in the assay on PC-3 prostate; 47.5% with SK-MEL-5 melanoma. In addition, the growth with SK-MEL-28 melanoma is 67.7%; with EKVX NSCLC, 41.3%; in the assay on CAKI-1 renal it was 51.8%; with SR leukemia it was 36.5%; with RPMI-8226 leukemia, 67.9%; in the assay on OVCAR-5 ovarian it was 78.3%. Besides, the growth in the assay with IGROV1 ovarian was 56.4%; with OVCAR-3 ovarian, 44.3%; in the assay with HS 578T breast, 58.2%; in the assay on MCF7 breast, 47%.

With `O=S(=O)(c1ccc(Cl)cc1)C(Cl)(Cl)Cl`, the growth with A549/ATCC NSCLC is 56.6%; with COLO 205 colon, 48%; in the assay with HT29 colon it was 12.2%; in the assay with SNB-75 CNS, 39.6%; in the assay on SK-MEL-5 melanoma, 42.5%; with SK-MEL-28 melanoma it was 38.5%. Besides, the growth in the assay on EKVX NSCLC is 40.6%; in the assay with CCRF-CEM leukemia, 25.3%; with SR leukemia, 15.1%; in the assay with RPMI-8226 leukemia, 18%; with OVCAR-5 ovarian, 78.9%; with IGROV1 ovarian, 33.6%. Besides, the figures for the growth in the assay on OVCAR-3 ovarian and in the assay with MCF7 breast were -15.6% (active) and 23.8%, respectively.

`O=C(O)C1[O][Sb][O]C1C(=O)O` (centres undefined): the growth with A549/ATCC NSCLC is 103%; in the assay with COLO 205 colon it was 109%; in the assay on HT29 colon, 104%; with SNB-75 CNS it was 94.8%; with PC-3 prostate, 102%; in the assay with SK-MEL-5 melanoma, 86.9%. Moreover, the growth in the assay with SK-MEL-28 melanoma was 94%; with CAKI-1 renal, 118%; in the assay with SR leukemia, 70%; with RPMI-8226 leukemia, 99.3%; in the assay on OVCAR-5 ovarian it was 120%; with IGROV1 ovarian, 81.8%. Moreover, the growth is 95.4% in the assay with OVCAR-3 ovarian and 101% in the assay with HS 578T breast.

Consider `CC1(C)N=C(N)N=C(N)N1c1ccc(CCCCc2ccc(S(=O)(=O)F)cc2)cc1`, for which the growth with A549/ATCC NSCLC is 14%; in the assay with COLO 205 colon, 41.9%; in the assay with HT29 colon it was 8.88% (active); in the assay with SNB-75 CNS it was 63.7%; in the assay with PC-3 prostate, 12.5%; in the assay on SK-MEL-5 melanoma it was 19.3%. Further, the growth was 47.7% in the assay with SK-MEL-28 melanoma; 40.8% in the assay with CAKI-1 renal; 23.4% in the assay with CCRF-CEM leukemia; 38% with SR leukemia; 15.4% in the assay with RPMI-8226 leukemia; 41.2% in the assay with OVCAR-5 ovarian. The growth with IGROV1 ovarian is 30.2%; in the assay on OVCAR-3 ovarian, 33.2%; with MCF7 breast, 2.82% (active).

On to `CC(C)(O)/C=C/C(=O)[C@](C)(O)[C@H]1[C@H](O)C[C@@]2(C)[C@@H]3CC=C4[C@@H](C=C(O)C(=O)C4(C)C)[C@]3(C)C(=O)C[C@]12C`, for which the growth was -74.7% (active) in the assay with NCI-H522 lung; 0.767% (active) in the assay with A549/ATCC NSCLC; -31.1% (active) with HT29 colon; -58.8% (active) in the assay with PC-3 prostate; -78.4% (active) with SK-MEL-5 melanoma; -10.9% (active) in the assay with EKVX NSCLC. Further, the growth is -29.1% (active) in the assay on CCRF-CEM leukemia; -7.28% (active) with SR leukemia; -53.8% (active) in the assay with RPMI-8226 leukemia; -3.44% (active) in the assay on OVCAR-5 ovarian; -70.3% (active) in the assay with IGROV1 ovarian; -28.9% (active) in the assay with OVCAR-3 ovarian. Moreover, the results for the growth in the assay on HS 578T breast and in the assay with MCF7 breast were -17.4% (active) and 2.31% (active), respectively.

In the case of `CN1CCN(C(=O)COc2ccc(/C=C3\CC4C5CC=C6CC(Cl)CCC6(C)C5CCC4(C)C3=O)cc2)CC1` (centres undefined), the growth in the assay with A549/ATCC NSCLC is 65%; with COLO 205 colon it was 60.5%; in the assay with HT29 colon, -9.75% (active); with SNB-75 CNS, 86.8%; in the assay on PC-3 prostate it was 71.3%; with SK-MEL-5 melanoma, 80.4%. The growth was 103% in the assay on SK-MEL-28 melanoma; 68.2% in the assay with EKVX NSCLC; 70.1% in the assay on CAKI-1 renal; 49.3% in the assay on CCRF-CEM leukemia; 0.223% (active) with SR leukemia; 53.5% in the assay with RPMI-8226 leukemia. Moreover, the figures for the growth in the assay with OVCAR-5 ovarian, in the assay on OVCAR-3 ovarian and in the assay on MCF7 breast were 99.7%, 76.1% and 83.9%, respectively.

Regarding `C[C@]12CC[C@@H]3c4ccc(OC(=O)Cc5ccc(N(CCCl)CCCl)cc5)cc4CC[C@H]3[C@@H]1CC[C@@H]2OC(=O)Cc1ccc(N(CCCl)CCCl)cc1`, the growth in the assay with NCI-H522 lung was 134%; in the assay on COLO 205 colon, 104%; with HT29 colon, 117%; with SNB-75 CNS, 84.7%; with PC-3 prostate, 84.8%; in the assay on SK-MEL-28 melanoma, 117%. Also, the growth in the assay on EKVX NSCLC was 110%; with CAKI-1 renal, 101%; in the assay with CCRF-CEM leukemia, 136%; in the assay on SR leukemia it was 106%; in the assay with RPMI-8226 leukemia, 123%; with OVCAR-5 ovarian it was 105%. In addition, the growth was 109% in the assay on OVCAR-3 ovarian, 120% with HS 578T breast and 120% in the assay with MCF7 breast.

For `CCOc1cc(C=C(C#N)C#N)cc(Br)c1O`, the growth in the assay with NCI-H522 lung was 100%; with A549/ATCC NSCLC, 102%; with COLO 205 colon it was 103%; with HT29 colon, 92.5%; with SNB-75 CNS it was 83.5%; in the assay with PC-3 prostate, 98.4%. In addition, the growth in the assay on SK-MEL-5 melanoma is 105%; with SK-MEL-28 melanoma it was 109%; in the assay on EKVX NSCLC, 104%; in the assay on CAKI-1 renal it was 92.7%; with CCRF-CEM leukemia, 102%; in the assay on SR leukemia it was 93.4%. The growth was 105% with RPMI-8226 leukemia; 108% in the assay with OVCAR-5 ovarian; 109% in the assay with IGROV1 ovarian; 98.8% in the assay on OVCAR-3 ovarian; 107% in the assay on HS 578T breast; 96% with MCF7 breast.

In the case of `NC(=O)NC(=O)CI`, the growth in the assay on A549/ATCC NSCLC was 98.6%; in the assay on COLO 205 colon it was -62.4% (active); in the assay on HT29 colon, 99.1%; with SNB-75 CNS, 106%; with PC-3 prostate it was 98.5%; in the assay with SK-MEL-5 melanoma it was 93.9%. In addition, the growth in the assay with SK-MEL-28 melanoma is 89.5%; in the assay with SR leukemia, 25.9%; with RPMI-8226 leukemia it was 91.3%; in the assay with OVCAR-5 ovarian, 114%; in the assay on IGROV1 ovarian it was 69.5%; with OVCAR-3 ovarian it was 102%. The growth in the assay on HS 578T breast was 94.3%.

For the compound `O=c1[nH]c2cc(Cl)ccc2n1C1CCN(CCCC(c2ccc(F)cc2)c2ccc(F)cc2)CC1`, the growth with NCI-H522 lung is -56.4% (active); in the assay with COLO 205 colon, -88.3% (active); with HT29 colon it was -36.9% (active); with SNB-75 CNS it was 60.7%; in the assay with PC-3 prostate, 7.82% (active); with SK-MEL-5 melanoma, -80.9% (active). Also, the growth in the assay on SK-MEL-28 melanoma was -90.8% (active); in the assay with EKVX NSCLC, 61.5%; in the assay on CAKI-1 renal, 30%; with SR leukemia it was 16.2%; with RPMI-8226 leukemia, -52.8% (active); in the assay on OVCAR-5 ovarian it was 76.3%. In addition, the values for the growth in the assay on OVCAR-3 ovarian, in the assay with HS 578T breast and with MCF7 breast were -99.6% (active), -80.6% (active) and -32.4% (active), respectively.
